Results published in ChEMBL document CHEMBL3988442, “University of Dundee, Small-Polar-MMV Screening Library” (2021).
The campaign covered roughly 48,000 compounds. About 13,000 (27%) showed an effect of 50% or more. The list shows a part of the results.

Test system: Wolbachia pipientis
Experiment: Anti-Wolbachia Cell-Based Screen
Type: functional
Design: scale not given: in the data most compounds retested in dose-response had high values
Conditions: 5 µM

| SMILES | Percent Effect [%] |
| --- | --- |
| COc1ccc(Br)cc1CC(=O)Nc1cc(C)n[nH]1 | -11.39 |
| COCCS(=O)(=O)NC(C)c1ccc(-n2nc(C)cc2C)cc1 (stereo unspecified) | -14.21 |
| COC[C@@H]1CCC[C@@]12CN(C(=O)N(C)C)CCO2 | 101.2 |
| c1ccc2[nH]c(C3CCN(Cc4nc(C5CC5)no4)CC3)cc2c1 | 8.105 |
| Nc1cnc(-c2cccc3ccnn23)cn1 | -6.103 |
| CSC(C)(C)CNC(=O)NCc1cccc(-n2cncn2)c1 | 2.602 |
| Cc1noc(C)c1C(C)NC(=O)N1CCN(c2cccs2)CC1 (stereo unspecified) | 5.123 |
| CS(=O)(=O)NC1CCN(Cc2coc(-c3ccc(Cl)cc3)n2)CC1 | 11.26 |
| CCc1ccc(-c2c(C)c(-c3cnn(C)c3)nc(N)c2C#N)o1 | 7.382 |
| CC(C)Oc1ncccc1CNC(=O)N1CCOCC1 | 12.39 |
| COc1ccc(C(CC(=O)NCc2n[nH]c(N)n2)c2ccccc2)cc1 (stereo unspecified) | -21.33 |
| CC(=O)c1cccc(NS(=O)(=O)c2cc(C)c(C(=O)O)s2)c1 | 6.094 |
| CNc1nc(C(=O)N2CCn3nc(C(=O)OC)cc3C2)cs1 | 99.12 |
| c1cnn(CCN2CCOC(Cn3cccn3)C2)c1 (stereo unspecified) | 108.3 |
| CNc1cc(CCNC(=O)c2cccnc2)nc(-c2ccncc2)n1 | -9.73 |
| COCCN1CCC(C)(c2cc(O)[nH]n2)CC1 | 107.8 |
| Cc1nc2c(C#N)cnn2c(C)c1CCC(=O)N(C)C(C)C(C)C (stereo unspecified) | 7.938 |
| Cc1cccc(CN2CCc3onc(CN(C)C)c3C2)n1 | 101.4 |
| Cc1cc(NC(=O)CN2CCC(N3CCNC3=O)CC2)on1 | 131.4 |
| CCC(=O)N1CCC1c1cc(NC2CCCC2)nc(C)n1 (stereo unspecified) | 124.3 |
| Cc1cccc(CNC(Cn2cncn2)c2ccccc2)c1C (stereo unspecified) | -43.08 |
| CCn1c(CN2CCCN(C(=O)OC)CC2)nc2c(F)cccc21 | -3.965 |
| CCn1nc(Br)nc1Sc1ccccc1NC(C)=O | 119.4 |
| O=C(CN1CC(c2nc(-c3cccs3)no2)C1)NCC1CCCO1.O=C(O)C(=O)O (stereo unspecified) | 11.99 |
| Cc1noc(C2CCC3(CCN(C(=O)c4cnn(C)c4)CC3)O2)n1 (stereo unspecified) | 95.88 |
| COCCOC1CCN(C(=O)NCc2cc(C)oc2C)CC1 | 6.618 |

| SMILES | Percent Effect [%] |
| --- | --- |
| Cc1ccc(CS(=O)(=O)N2CC[C@H]3[C@H]2CCN3C)cc1 | 6.881 |
| COc1cc(CNC(=O)Nc2nnc(C3CC3)s2)ccc1O | -2.048 |
| COC(=O)c1cccc(NS(=O)(=O)c2cnc(NC(C)=O)s2)c1 | 20.99 |
| COc1ccc(Cl)cc1CNCCCn1ccnc1 | 10.95 |
| CC(C)Nc1ccc2c(c1)C1(CCOCC1)C(=O)N2c1ccsc1 | -5.936 |
| O=C1CCC[C@]2(CN(S(=O)(=O)N3CCOCC3)C[C@H]2c2cccnc2)N1 | 174.7 |
| O=C(CCCc1ccc(F)cc1)N1C[C@@H](CN2CCOCC2)[C@@H](CO)C1 | -13.37 |
| CC(C)C[C@H](N)COc1cccc(F)c1Oc1ccccc1 | 86.38 |
| CCN(CC(=O)N(C)C)S(=O)(=O)c1cnc2c(c1)c(C)nn2C | 5.433 |
| O=C(C1=CCCC1)N1CCC[C@]2(C[C@@H](OCc3ccccn3)CO2)C1.O=C(O)C(F)(F)F | 5.284 |
| COC(=O)Cn1cccc(S(=O)(=O)N2CCC(C)CC2)c1=O | 3.954 |
| COC(=O)N1CCCC(C(=O)NCc2cc3cccc(OC)c3o2)C1 (stereo unspecified) | -3.243 |
| COCCCNC(=O)Cc1nc(-c2ccncc2)n[nH]1 | 100.9 |
| CO[C@@H]1CCN(S(=O)(=O)c2cccs2)[C@H]1Cc1cccnc1.O=C(O)C(F)(F)F | 5.775 |
| Cc1ccc(C(=O)NCC2COCCO2)c(=O)[nH]1 (stereo unspecified) | 4.795 |
| CC(C)[C@H](NS(C)(=O)=O)C(=O)NCc1cc(-c2ccco2)nn1C | 131.1 |
| CCOC(C(=O)N1CCn2c(C)nnc2C1)c1ccccc1 (stereo unspecified) | -1.753 |
| CC(C)Nc1ncc(-c2ccncc2)c([C@@H]2CCCO2)n1 | 174 |
| CS(=O)(=O)NCC1CCCN(C(=O)c2ccc3c(c2)CCCC3)C1 (stereo unspecified) | 4.156 |
| COCCc1noc(Cn2ccc3ccccc3c2=O)n1 | -26.03 |
| COc1cc(N2CCC3(CC2)CCN(c2cccnc2)C3=O)ncn1.O=C(O)C(F)(F)F | -8.044 |
| COc1ccc2[nH]c(C(=O)NCC3(N)CCCC3)cc2c1 | 112.8 |
| Cc1cc(C(=O)N2C[C@@H]3CCCO[C@@H]3[C@H](N3CCOCC3)C2)c(C)[nH]1 | 5.404 |
| CCn1nc(C(C)C)cc1C(=O)NCCCOC | -18.28 |
| Cc1nccn1C1CCCN(C(=O)COCC(F)(F)F)C1 (stereo unspecified) | 9.036 |
| O=C(C1=CCCC1)N1CC[C@]2(C[C@H](OCc3cccnc3)CO2)C1.O=C(O)C(F)(F)F | -2.821 |

| SMILES | Percent Effect [%] |
| --- | --- |
| CCOc1cccc(CNC2CCCN(Cc3noc(C)n3)C2)c1 (stereo unspecified) | 100.5 |
| CCOc1cc(C(=O)O)cc(-c2ccccc2)c1OC | -26.33 |
| COc1ccc2nnc(CCC(=O)Nc3nc4c(s3)CCCCC4)n2n1 | 106.8 |
| CCc1cc(NCCS(=O)(=O)N(C)C)nc(N2CCOCC2)n1 | 7.02 |
| CC(C)(C)n1ncc2c1NC(=O)CC2c1ccsc1 (stereo unspecified) | 12.08 |
| O=C1CC2(CCCC2)C(=O)N1CC(O)COCc1ccccc1F (stereo unspecified) | -41.58 |
| COCCC(=O)N1CCN(CC2CC2)c2ncccc2C1 | -45.17 |
| COc1ccc(CC2CN(C(=O)c3coc(C)n3)CCO2)cc1 (stereo unspecified) | 123 |
| CNC(=O)NC(=O)C(C)Nc1ccccc1OCCOC (stereo unspecified) | -4.777 |
| CNC(=O)C1(c2cnccn2)CCCN1C(=O)c1ccc(OC)cc1 (stereo unspecified) | 106.6 |
| CN(Cc1ccccc1-n1cccn1)C[C@@H]1CCCN2CCCC[C@H]12 | -7.431 |
| O=C(NCCCNC(=O)c1ccccc1)Nc1ccc(F)cc1F | 98.16 |
| CNC(=O)C1Cn2ccnc2C2(CCN(C(=O)c3ccoc3C)CC2)O1.O=C(O)C(F)(F)F (stereo unspecified) | 5.988 |
| COCc1ccc(CN[C@H]2C[C@@H](Cc3cc(CCO)on3)C2(C)C)o1 | -18.1 |
| CCn1cncc1CNc1ccc(-c2nc(CC(C)C)no2)cn1 | 7.108 |
| N#CC(Sc1nnnn1C1CCOCC1)C1CCCCC1 (stereo unspecified) | 11.61 |
| CC(=O)N1CCC(NC[C@H]2Cn3c(-c4ccccc4)cnc3CO2)CC1 | -3.853 |
| CCOc1ccccc1NC(=O)NCc1ccoc1 | 6.288 |
| Cc1cc2n(n1)CC(CNC1CCN(Cc3ccccn3)CC1)CN2 (stereo unspecified) | 3.925 |
| CCN1CCN(C(=O)NCc2cc[nH]n2)CC1 | 108.7 |
| Fc1ccc(CC2CCN(Cc3nccs3)CC2)cc1 | 16.43 |
| CC1=C(CCN2CCCC(O)C2)C(C)(C)CCC1 (stereo unspecified) | -3.829 |
| CC(=O)NC[C@@H]1C=C(C)[C@H](CC(=O)NCc2cccnc2)C[C@H]1C(C)C | -8.421 |
| Cc1nc(-c2ccc(Cl)s2)sc1C(=O)NCCS(N)(=O)=O | -0.7868 |
| Cc1nc(C(=O)N2CCC(Cc3cnc4[nH]ccc4c3)C2)co1 (stereo unspecified) | -2.794 |
| CC(=O)N1CCN(c2ccccc2CNc2cncc(C)c2)CC1 | -7.391 |

| SMILES | Percent Effect [%] |
| --- | --- |
| O=c1oc(-c2ccc(F)cc2)nn1CN1CCCCC1 | 107.7 |
| CCCN1CCC2(C1)c1ccccc1S(=O)(=O)N2C.O=C(O)C(F)(F)F (stereo unspecified) | -10.43 |
| CCc1nnc2n1CCN(c1nc(C)cc(N(C)C)n1)C2 | 1.842 |
| CN(Cc1cncnc1)[C@H]1CN(C(=O)c2ccco2)[C@@H]2CCCO[C@@H]21 | 83.44 |
| Cc1cc(C2CCCN(C(=O)c3c(C)nn4cccnc34)C2)n[nH]1 (stereo unspecified) | -1.385 |
| CC(=O)N[C@@H]1Cc2ccccc2[C@H]1Nc1ccncn1 | 4.323 |
| CC(C)Oc1ncnc2c1CCN(Cc1ccco1)CC2.O=C(O)C(F)(F)F | 2.851 |
| COc1ccc(CN(C)CC2(O)CCNC2)cc1 (stereo unspecified) | 119.3 |
| c1ccc(-c2cc(CN3C[C@@H]4CC[C@H](C3)N(CC3CC3)C4)on2)cc1 | 2.507 |
| CC(=O)c1cccc(OCC(=O)NS(=O)(=O)c2ccc(C)s2)c1 | 0.05865 |
| COc1ccc(C2CCCN2c2ccc(C#N)cn2)c(OC)c1 (stereo unspecified) | 3.649 |
| Cc1cc(C)n(CC2CCCN2C(=O)Cc2csc(C)n2)n1 (stereo unspecified) | -5.348 |
| CCCc1cc(NCCn2cccn2)n2ncnc2n1 | -13 |
| CN1CCOC(CN(C(=O)CC2CCCC2)c2nccs2)C1 (stereo unspecified) | -0.02384 |
| CCN(CC)c1ncc(Cl)c(C(=O)NC2CCc3nccn3C2)n1 (stereo unspecified) | -2.888 |
| CCCC(=O)NC(C(=O)OC)c1cc(F)ccc1F (stereo unspecified) | 95.91 |
| CN(CC1CCCN1C)c1nccc(C2CCCC2)n1 (stereo unspecified) | 25.37 |
| Cc1nn(C)c(C)c1C1CCCN1C(=O)Cc1cn2ccsc2n1 (stereo unspecified) | 10.74 |
| COCc1ccccc1C(=O)NS(=O)(=O)CCCC#N | -8.648 |
| O=C(c1cnns1)N1CCN(Cc2ccc(F)cc2Cl)CC1 | 11.32 |
| CO[C@H]1CN(C(=O)c2ccc[nH]2)[C@@H]2COC[C@H]12 | 98.6 |
| C/C=C(\C)CN1C[C@@H](NC(=O)c2ccc(F)c(F)c2)C[C@H]1C(=O)NCC | -14.95 |
| Cc1ccc(CN2C[C@H]3CN(Cc4ccccc4Cl)CCN3C2=O)cc1 | 5.801 |
